# Measured values reported in the supplement of paper PMC8728848.
# The sample as a whole holds a higher share of the strongest signals than the screen did.
# What was measured:
# Test in all cases: glycan array binding signal (z-score within array); higher = stronger binding
# Conditions in all cases: glycan notation: IUPAC condensed, linker removed
# [1] = molecular target: GalNAc(b1-3)Gal(a1-4)Gal(b1-4)GlcNAc
# Outline: (§1)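 The binding signal is a Z-score computed within each array and averaged over linkers. Arrays of the same protein sequence at different concentrations or buffers were also averaged together. Data originate from 3228 arrays in the Consortium for Functional Glycomics database, kept only where the protein sequence was available.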
# GalNAc(b1-4)GlcNAc = molecular target: GalNAc(b1-4)GlcNAc
# Outline: as §1
# [2] = molecular target: GalNAc(b1-4)GlcNAc(b1-2)Man
# Outline: as §1
# [3] = molecular target: GalNAc(b1-4)GlcNAc(b1-3)GalNAc(b1-4)GlcNAc
# Outline: as §1
# GalNAc(b1-4)GlcNAc6S = molecular target: GalNAc(b1-4)GlcNAc6S
# Outline: as §1
# GlcA(b1-6)Gal = molecular target: GlcA(b1-6)Gal
# Outline: as §1
# [4] = molecular target: GlcNAc(a1-4)Gal(b1-4)GalNAc
# Outline: as §1
# [5] = molecular target: GlcNAc(a1-4)Gal(b1-4)GlcNAc(b1-3)Gal(b1-4)GlcNAc
# Outline: as §1
# [6] = molecular target: GlcNAc(b1-2)Gal(b1-3)GalNAc
# Outline: as §1
# [7] = molecular target: GlcNAc(b1-2)[GlcNAc(b1-6)]Man(a1-6)[GlcNAc(b1-2)Man(a1-3)]Man(b1-4)GlcNAc(b1-4)GlcNAc
# Outline: as §1
# [8] = molecular target: GlcNAc(b1-2)[GlcNAc(b1-6)]Man(a1-6)[GlcNAc(b1-2)Man(a1-3)]Man(b1-4)GlcNAc(b1-4)[Fuc(a1-6)]GlcNAc
# Outline: as §1
# [9] = molecular target: GlcNAc(b1-3)Gal(b1-4)GlcNAc
# Outline: as §1
# [10] = molecular target: GlcNAc(b1-3)Gal(b1-4)GlcNAc(b1-6)[Gal(b1-3)]GalNAc
# Outline: as §1
# GlcNAc(b1-4)GlcNAc = molecular target: GlcNAc(b1-4)GlcNAc
# Outline: as §1
# [11] = molecular target: Neu5Ac(a2-3)Gal(b1-3)GlcNAc
# Outline: as §1
# [12] = molecular target: Neu5Ac(a2-3)Gal(b1-3)[GlcNAc(b1-6)]GalNAc
# Outline: as §1
# [13] = molecular target: Neu5Ac(a2-3)Gal(b1-4)GlcNAc
# Outline: as §1
# [14] = molecular target: Neu5Ac(a2-3)Gal(b1-4)GlcNAc(b1-3)Gal(b1-4)GlcNAc(b1-2)Man(a1-3)[Neu5Ac(a2-3)Gal(b1-4)GlcNAc(b1-3)Gal(b1-4)GlcNAc(b1-2)Man(a1-6)]Man(b1-4)GlcNAc(b1-4)GlcNAc
# Outline: as §1
# [15] = molecular target: Neu5Ac(a2-3)Gal(b1-4)GlcNAc(b1-3)Gal(b1-4)GlcNAc(b1-3)Gal(b1-4)GlcNAc(b1-2)Man(a1-3)[Neu5Ac(a2-3)Gal(b1-4)GlcNAc(b1-3)Gal(b1-4)GlcNAc(b1-3)Gal(b1-4)GlcNAc(b1-2)Man(a1-6)]GalNAc
# Outline: as §1
# [16] = molecular target: Neu5Ac(a2-3)Gal(b1-4)[Fuc(a1-3)]GlcNAc(b1-6)[Neu5Ac(a2-3)Gal(b1-3)]GalNAc
# Outline: as §1
# [17] = molecular target: Neu5Ac(a2-6)Gal(b1-4)GlcNAc
# Outline: as §1
# [18] = molecular target: Neu5Ac(a2-6)Gal(b1-4)GlcNAc(b1-2)Man(a1-3)[Neu5Ac(a2-3)Gal(b1-4)GlcNAc(b1-2)Man(a1-6)]Man(b1-4)GlcNAc(b1-4)GlcNAc
# Outline: as §1
# [19] = molecular target: Neu5Ac(a2-6)Gal(b1-4)GlcNAc(b1-3)Gal(b1-3)GlcNAc
# Outline: as §1
# [20] = molecular target: Neu5Ac(a2-6)GlcNAc(b1-4)GlcNAc(b1-4)GlcNAc
# Outline: as §1
# [21] = molecular target: Neu5Ac(a2-8)Neu5Ac(a2-3)[GalNAc(b1-4)]Gal(b1-4)Glc
# Outline: as §1
binder,measurement,setting,value
SJA (Sophora japonica) (protein) FLGLFNSGGYSSSYQIVAVEFDTYINEWDPKTRHIGIDINSINSTKTVTWGWENGEVAIVLISYKAATETLTVSLTYPSSQTSYILSAAVDLKSILPEWVRIGF,glycan array binding signal (z-score),[1],-0.186
same,glycan array binding signal (z-score),GalNAc(b1-4)GlcNAc,3.38
same,glycan array binding signal (z-score),[2],2.46
same,glycan array binding signal (z-score),[3],8.25
same,glycan array binding signal (z-score),GalNAc(b1-4)GlcNAc6S,3.05
same,glycan array binding signal (z-score),GlcA(b1-6)Gal,-0.111
same,glycan array binding signal (z-score),[4],-0.15
same,glycan array binding signal (z-score),[5],-0.229
same,glycan array binding signal (z-score),[6],-0.192
same,glycan array binding signal (z-score),[7],-0.255
same,glycan array binding signal (z-score),[8],-0.375
same,glycan array binding signal (z-score),[9],-0.101
same,glycan array binding signal (z-score),[10],-0.24
same,glycan array binding signal (z-score),GlcNAc(b1-4)GlcNAc,-0.142
same,glycan array binding signal (z-score),[11],-0.139
same,glycan array binding signal (z-score),[12],-0.156
same,glycan array binding signal (z-score),[13],-0.241
same,glycan array binding signal (z-score),[14],0.783
same,glycan array binding signal (z-score),[15],3.51
same,glycan array binding signal (z-score),[16],-0.056
same,glycan array binding signal (z-score),[17],-0.22
same,glycan array binding signal (z-score),[18],-0.178
same,glycan array binding signal (z-score),[19],-0.207
same,glycan array binding signal (z-score),[20],-0.288
same,glycan array binding signal (z-score),[21],-0.232
